High-throughput results as filed in PubChem.
JMJD2A Tudor: JMJD2A Tudor domain (human) inhibition; O75164; AlphaScreen JMJD2A-Tudor / H3K4me3 peptide binding; Potency, µM (top dose mostly 114 µM), for the others: at the highest dose activity change, negative = inhibition, hits mostly inhibitors; 4.4% of 390,000 active; also: % is scaled to controls: 0 for no effect and ±100 for the full control effect; nearly all actives have a fitted effect of over 50% in size
G9a block: G9a (human) methyltransferase inhibition; Q96KQ7; G9a H3K9 monomethylation, AlphaScreen, 2 h; Potency, µM (top dose mostly 102 µM), without a hit: at the highest dose activity, negative = inhibition, most hits filed as inhibitors; 8.8% of 350,000 active; also: % is scaled to controls: 0 for no effect and ±100 for the full control effect; nearly all actives have a fitted effect of over 75% in size
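Enzyme 20 nM + cpd, 15 min RT; add b-H3K9 pep 500 nM / SAM 20 uM; 2 h RT; anti-H3K9me1 Ab 0.5 ug/mL + SA donor / anti-rabbit acceptor beads 20 ug/mL each, 10 min; AlphaScreen read.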
BAZ2B block: BAZ2B (human) inhibition; Q9UIF8; AlphaScreen BAZ2B-H3K14Ac peptide displacement; Potency, µM (top dose mostly 114 µM), for inactives: top-dose activity change, negative = inhibition, hits mostly inhibitors; 4.4% of 360,000 active; AID 504333; also: % is scaled to controls: 0 for no effect and ±100 for the full control effect; nearly all actives have a fitted effect of over 60% in size
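AlphaScreen displacement: compounds (up to 110uM) incubated 30 min at room temperature with a preformed 50 nM BAZ2B/50 nM biotinylated H3K14Ac peptide complex in PBS pH 7.4 with Tween-20. Donor and acceptor beads at 10 ug/mL final added, 20 min light-protected before reading.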
HP1b binding inh: blocks HP1-beta chromodomain binding to methylated histone tails | AlphaScreen HP1-beta / biotin-H3K9me3 peptide binding | P83916 | Potency, µM (series often up to 114 µM), without a hit: at the highest dose activity change, negative = inhibition, usual class: inhibitors | 0.56% of 390,000 active; also: nearly all actives have a fitted effect of over 70% in size
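AlphaScreen: HP1-beta (50 nM) preformed 30 min with biotin-H3(1-18)K9me3 peptide (50 nM) in PBS pH 7.4, 0.01% Tween-20. Compound added for 30 min at RT, then streptavidin donor/nickel chelate acceptor beads (10 ug/mL) for 30 min.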
Sfp PPTase inh: Sfp phosphopantetheinyl transferase inhibition | Biochemical Sfp PPTase activity, qHTS | Potency, µM, without a hit: largest response in the series, negative = inhibition, most hits filed as inhibitors | 3.5% of 310,000 active;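 also: the enzyme is Sfp with the accession as filed and its product quenches rhodamine fluorescence; 0% = enzyme reaction without inhibitor and -100% = no enzyme wells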
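Step 1, compound plus 15 nM Sfp-PPTase, 15 min, room temperature. Step 2, add rhodamine-CoA (5 uM) and BHQ-2-YbbR (12.5 uM). Step 3, read 525/598 nm fluorescence at 0 and 30 min.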
L3MBTL1 block: inhibitors of human L3MBTL1 | AlphaScreen L3MBTL1–H3K9me1 peptide binding | Potency, µM (series often up to 57.1 µM), for inactives: top-dose activity, negative = inhibition, usual class: inhibitors | 0.66% of 230,000 active; also: % is scaled to controls: 0 for no effect and ±100 for the full control effect; nearly all actives have a fitted effect of over 60% in size
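Displacement of a biotinylated histone H3(1-15) peptide monomethylated at Lys9 (75 nM) from L3MBTL1 (50 nM) was measured by AlphaScreen after a 30 min room-temperature compound incubation; cefsulodin titration served as intraplate control.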
The depositor's hits bear a star; ? = inconclusive; / = not tested or not shown; ! = a repeat was not active; [ ] = dose if it differs, or a comment. A selection: hits, their analogues and other compounds. The true share with any hit is near 12%. Calls follow the shape of the dose curve; as a rule, active = well fitted curve in the direction sought with a large enough effect; inconclusive = small, poorly fitted or top-dose-only effect, or another doubt; inactive = no such curve, though single readings can be large; an effect the other way counts as inactive or inconclusive. Potency is read from the fitted curve at half-maximal effect.

SMILES	JMJD2A Tudor	G9a block	BAZ2B block	HP1b binding inh	Sfp PPTase inh	L3MBTL1 block
COc1cc(Br)c(C2CC(=O)Nc3cc(OC)c(OC)cc32)cc1OC (configuration not stated)	-20.0%	-15.7%	-12.0%	21.4%	-3.4%	-13.7%
O=C(CCN1CCOCC1)c1ccc2c(c1)OCCO2	-11.1%	8.91µM*	3.2%	27.5%	-14.7%	41.5%
COc1cccc(NC(=O)C(OC(=O)c2cnc(C)cn2)c2ccccc2)c1 (configuration not stated)	-19.3%	44.7µM*	7.2%	4.4%	/	-1.7%
CCN(CC)c1ccc(/C=N/Nc2nn[nH]n2)cc1	-19.3%	?	?	28.4%	39.8µM*	-13.5%
CCn1cc(C(=O)N(C)Cc2ccccc2)c(=O)c2cc(S(=O)(=O)N3CCc4ccccc4C3)ccc21	-21.3%	-33.3%[59 µM]	/	20.8%	/	/
CC1(C)C(=O)Nc2ccccc2N1C(=O)COC(=O)c1ccc(NC(N)=O)cc1	-19.7%	35.5µM*	-9.6%	8.7%	/	-17.1%
CCN(C(=O)c1nn(C)c2c1CSc1ccccc1-2)c1cccc(C)c1	-3.0%	-2.6%[59 µM]	4.8%	68.4%	/	/
Cc1nc(N2CCN(C)CC2)c2sc(=S)n(-c3ccccc3)c2n1	5.6%	39.8µM*	-2.3%	38.4%	-12.1%	?
COc1cc(/C=C2/SC(=S)N(Cc3ccccc3)C2=O)cc(Cl)c1O	25.1µM*	44.7µM*	12.6µM*	?	-3.4%	/
Cc1cccc2nc(-c3ccco3)c(Nc3ccccc3)n12	?	?	39.8µM*	-3.8%	-16.4%	/
CCN(C(=O)c1cnc(N2CCOCC2)c2ccccc12)c1cc(C)ccc1C	-7.7%	8.5%[59 µM]	0.9%	25.0%[57 µM]	/	/
CCOc1cccc(C2C(C(=O)c3ccc(C)o3)=C(O)C(=O)N2Cc2ccncc2)c1 (configuration not stated)	?	-1.9%[12.7 µM]	?	25.7%	?	-2.4%
CC[C@H]1OC(=O)[C@H](C)C(=O)[C@H](C)[C@@H](OC2O[C@H](C)C[C@H](N(C)C)[C@@H]2O)[C@@](C)(OC)C[C@@H](C)C(=O)[C@@H](C)C2N(CCCCn3cnc(-c4cccnc4)c3)C(=O)O[C@@]21C (some centres not stated)	/	-44.7%[12.7 µM]	/	/	8.5%	/
COc1ccc(CN(C)C(=O)CNC(=O)c2sc3ccccc3c2Cl)c(OC)c1OC	89.1µM*	/	/	-16.7%	/	/
CC1=CC2=NC(=O)/C(=C\c3cccn3CCOc3cc(C)cc(C)c3)C(=N)N2O1	?	39.8µM*	?	-10.2%	?	-4.4%
CCC(=O)N1CCc2cc(S(=O)(=O)NCCC(=O)Nc3ccc(C)cc3C)ccc21	-6.0%	-1.4%[59 µM]	/	34.6%	/	/
CC1CCC(N2CCN(S(C)(=O)=O)CC2)CC1 (configuration not stated)	3.16µM*	?	31.6µM*	44.7µM*	-25.5%	/
CCOc1ccc(-n2nnnc2SCC(=O)c2ccccc2)cc1	3.6%	-3.9%	6.4%	54.8%	0.8%	6.6%
CC(=O)C1=C(C)OC(N)=C(C#N)C1c1cccc2ccccc12 (configuration not stated)	-14.4%	/	-14.5%	0.8%	-25.3%	4.1%
COc1cccc(OC)c1OCC(O)CN1CCN(c2ccccc2)CC1 (configuration not stated)	-16.0%	?	-6.2%	12.2%	6.9%	-2.6%
Cc1ccc(Cl)cc1N1CCN(C(=O)c2c(C)oc3ncnc(N4CCCCC4)c23)CC1	?	?	-29.7%[57.1 µM]	-8.5%	/	/
Nc1ccc2cc3ccc(N)cc3nc2c1	/	28.2µM*	/	/	-23.6%	/
CC(=O)Nc1ccc(NC(=O)Nc2cccc(Cl)c2)cc1	-8.7%	0.3%	5.0%	16.3%	8.6%	/
CS(=O)(=O)N1CCC[C@@]2(CCN(c3ccccn3)C2)C1	/	-6.2%[12.7 µM]	/	/	27.6%	/
CCOc1ccc(-n2c(SCC(=O)Nc3cc(C)ccc3C)nc3c([nH]c4ccccc43)c2=O)cc1	-7.7%	-0.2%[59 µM]	3.8%	23.7%[57 µM]	/	/
SMILES	JMJD2A Tudor	G9a block	BAZ2B block	HP1b binding inh	Sfp PPTase inh	L3MBTL1 block
CCN(CC(=O)NCc1ccc(F)cc1)C(=O)CN1CCN(c2ccc(OC)cc2)CC1	0.891µM*	7.94µM*	17.8µM*	17.8µM*	?	/
O=[N+]([O-])c1ccc(OCc2n[nH]c(=S)n2-c2ccccc2)cc1	44.7µM*	3.55µM*	-25.4%	4.7%	-7.2%	-6.9%
CCN(C(=O)c1ccco1)c1nc(-c2ccc(OC)cc2)cs1	12.3%	14.7%	79.4µM*	5.1%	89.1µM*	-10.7%
Cc1nn2c(N)csc2nc1=O	/	79.4µM*	?	/	50.1µM*	-6.7%
CS(=O)(=O)NCCc1csc2nc(-c3ccccc3)nn12	0.0%	2.6%[59 µM]	5.2%	57.1%	/	/
COc1ccccc1Nc1nc(C)c(C(=O)Nc2ccccc2)s1	-31.2%	50.1µM*	-31.7%	9.5%	3.1%	-1.3%
Cc1cc(C)n(C(C)CC(=O)Nc2ccc(C)c(N(C)C)c2)n1 (configuration not stated)	-26.3%	5.2%[59 µM]	-20.6%	42.7%	/	/
CC(=O)c1cccc(NC(=O)c2nc3ccccc3n(C)c2=O)c1	-15.8%	-3.6%[59 µM]	-12.1%	21.3%	/	/
CC(=O)c1ccc(N=Nc2ccc(N(C)C)cc2)cc1	-31.2%	-51.0%	1.12µM*	-19.2%	-3.4%	-2.9%
COc1ccc(-c2cc(=O)oc3c(C)c(O)c(CN(C)C)cc23)cc1	22.4µM*	-9.6%[12.7 µM]	-8.8%	2.3%	-6.6%	-0.8%
CN(C)CCN(C(=O)c1ccc(S(=O)(=O)N2CCCC2)cc1)c1nc2ccc(Br)cc2s1	-24.1%	70.8µM*	-17.5%	34.8%	-16.9%	/
Cc1ccc(C(c2nnnn2Cc2ccccc2)N2CCN(Cc3ccncc3)CC2)cc1 (configuration not stated)	-34.8%	/	/	29.6%	/	/
O=[N+]([O-])c1ccc(N2CCCCC2)c(-c2nn[nH]n2)c1	-12.0%	44.7µM*	?	18.9%	-4.0%	2.5%
